Compounds with a hit are over-represented: about 2.6% of the library has one in this group of screens.
Nrf2 block: Nrf2 qHTS screen for inhibitors | Potency, µM (highest dose often 46 µM), without a hit: top-dose activity change, negative = inhibition, most hits filed as inhibitors | 360,000 compounds, 2.1% hits | A549 ARE-Fluc reporter, luciferase luminescence, 18-24 h; note: potency is the fitted concentration of half-maximal effect; % is set by controls: 0 for no effect and ±100 for the full control effect; nearly all actives have a fitted effect of over 60% in size
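Two sequential reads on A549 ARE_Fluc cells exposed to compound for 18-24 h: a CellTiter-Fluor fluorescence read for viability, then a luciferase luminescence read for Nrf2/ARE activity.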
CCT chaperon mod: High-Throughput Screening for Modulators of Cytosolic Chaperonin Activity; purified chaperonin ATPase assay, HTRF ADP detection, 30 min; activity change, % (test concentration not listed), hits read low; 360,000 compounds, 0.3% hits; AID 651819, 2012; in the data active = activity change below about -30%; note: % is set by controls: 0 for no effect and ±100 for the full control effect
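ATPase activity: ADP formed was measured by HTRF Transcreener (665/615 nm ratio) after 30 min at 37 deg C with 10 uM ATP. Compounds screened at one 76 uM concentration against 40 or 20 nM TRiC in Tris pH 7.4/KCl/MgCl2/DTT buffer.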
Nrf2 activator: qHTS of Nrf2 Activators; AREc32 ARE-luciferase reporter (MCF7-derived line), luminescence, 24 h; Potency, µM (highest dose often 46.1 µM), inactives show at the top dose activation, actives largely listed as activators; 410,000 compounds, 0.31% hits; note: potency is the fitted concentration of half-maximal effect; % of control where 0% means no effect; nearly all actives have a fitted effect of over 65% in size
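AREc32_Fluc, 1000 cells/well, OPTI-MEM + 5% FBS, o/n 37 deg C 5% CO2; 23 nL cpd by pin tool, 24 hr; Steady-Glo 30 min RT, luminescence.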
A549 tox: Nrf2 qHTS screen for inhibitors: counterscreen for cytotoxicity. Potency, µM (series often up to 46 µM), for the others: at the top dose activity change, negative = cytotoxicity, usual class: inhibitors. 390,000 compounds, 0.16% hits. A549 ARE-Fluc cells, CellTiter-Fluor viability, 18-24 h; note: potency is the fitted concentration of half-maximal effect; % is set by controls: 0 for no effect and ±100 for the full control effect
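A549 ARE-Fluc cells in 5% FBS OPTI-MEM, 5000 cells/well, rested 2 h then exposed to compounds in concentration-response for 18-24 h at 37 °C. Viability by CellTiter-Fluor fluorescence (Ex 405/Em 525) after 30 min; luciferase luminescence (BugLite, 15 min, RT) read afterwards.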
TCR activator: Activators of T cell receptors: qHTS campaign. 330,000 tested, under 10 active. primary human leukocytes, anti-CD3, IL-2 HTRF, 48 h. AID 504894, 2011. Potency, µM (doses to about 9.22 µM), for the others: top-dose activation of IL-2 secretion, actives largely listed as activators; note: % of control where 0% means no effect
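Primary human leukocytes were stimulated with a-CD3 beads plus compounds for 48 hr without co-stimulation; secreted IL-2 was quantified by HTRF using a-IL-2-K (europium cryptate) and a-IL-2-d2, excited at 320nm with acceptor emission read at 665nm.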
AT treatment: qHTS Assay for Identifying a Potential Treatment of Ataxia-Telangiectasia | F2112 A-T fibroblasts, KAP-1 phosphorylation AlphaLISA; neocarzinostatin DNA damage 30 min before lysis | Potency, µM (highest dose often 57.5 µM), for the others: at the highest dose activation, usual class: activators | 320,000 compounds, 0.19% hits; note: potency is the fitted concentration of half-maximal effect; % of control where 0% means no effect; nearly all actives have a fitted effect of over 45% in size
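hTERT-immortalized A-T patient fibroblasts (F2112), 500 cells/well in OPTI-MEM, 1% FBS, got compounds for 60 min, then NCS for 30 min at 37C. Lysates were then assayed for phospho-KAP-1 by AlphaLISA (anti-pKAP1 donor, anti-KAP1 acceptor beads), 6 hr at 25C.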
* marks the source's active call; other numbers are inactive results; ? = inconclusive; nt = no result given; [ ] = remark or other dose. Unless noted, calls come from the whole dose curve; as a rule, active = well fitted curve in the direction sought with a large enough effect; inconclusive = small, poorly fitted or top-dose-only effect, or another doubt; inactive = no such curve, though single readings can be large; an effect the other way counts as inactive or inconclusive.

SMILES | Nrf2 block | CCT chaperon mod | Nrf2 activator | A549 tox | TCR activator | AT treatment
Nc1cccc(S(=O)(=O)N2CCN(S(=O)(=O)c3ccc4c(c3)OCCO4)CC2)c1 | -19% | nt | nt | -1% | nt | nt
O=C1N(Cc2cccnc2)C[C@@H]2C[C@@H](c3cccc(OCc4ccccc4)c3)N3CCC[C@@]123 | -5% | 3 | 2% | 3% | 4% | 5%
CCC(C)Sc1cccc(-c2nc3ccc(Cl)cn3c2NCc2ccccc2)c1 (stereo not given) | ? | -4 | 3% | ? | -1% | 20µM*
CC(/C=N/n1c(C2CCCCC2)n[nH]c1=S)=C\c1ccccc1 | 18µM* | 1 | -1% | nt | -10% | ?
Cc1ccc(CN2CC(C(=O)Nc3ccc(C)c(S(=O)(=O)N4CCCCC4)c3)CC2=O)cc1 (stereo not given) | 21µM* | -41* | 0% | ? | 16% | nt
Cc1cccc(NC(=O)N2CCC(CN3CCCCCC3)CC2)c1C | 8% | nt | -1% | -12% | nt | nt
COc1ccc(NC(=O)C[C@@H]2C(=O)N(c3ccc(OC)cc3)CC2(C)C)cc1 | nt | -3 | 0% | nt | nt | nt
Cc1ccc(S(=O)(=O)c2nnn3c2nc(NCCc2ccccc2)c2sccc23)cc1 | 21µM* | nt | -1% | -1% | nt | nt
O=C(NCC1CCCO1)c1ccc(COc2ccc(Br)cc2)cc1 (stereo not given) | 16µM* | -6 | 2% | -3% | 0%[46.1 µM] | 0%
COc1ccc(C)cc1S(=O)(=O)N(CC(=O)NC1CCCC1)c1ccc(F)cc1 | ? | -1 | 1% | -14% | -3% | 10%
CCCn1c(Oc2ccccc2)nc2c1c(=O)n(C)c(=O)n2C | -9% | -3 | 2% | 2% | nt | 6%
CC1CCc2nc(-c3cc4c(ccc5ccccc54)oc3=O)sc2C1 (stereo not given) | 2% | nt | nt | 2% | nt | nt
Cc1ccccc1CNCCCSc1ncccn1 | 2% | -2 | 0% | -6% | -3% | 11%
O=C(CC1SC(N2CCCC2)=NC1=O)Nc1ccc(C(=O)N2CCN(c3cccc(Cl)c3)CC2)cc1 (stereo not given) | 21µM* | 1 | 0% | ? | -1% | -2%
COc1ccc(NS(=O)(=O)c2ccc(C)c(C(=O)N(C)CCc3ccc(OC)c(OC)c3)c2)cc1 | 21µM* | -4 | -1% | -29% | -3% | -3%
Clc1ccc(Br)cc1-c1nc(-c2ccncc2)no1 | ? | 2 | 4µM* | 0% | nt | 3%
CCCSc1nc2sc3c(c2c(=O)n1-c1ccccc1)CCC(C)C3 (stereo not given) | -15% | nt | -1% | 11% | nt | nt
O=C(NCc1nc2ccccc2[nH]1)C1=C[C@H](c2ccc(Br)cc2)C[C@H](OCc2ccc(CO)cc2)O1 | ? | -49* | 3% | -20% | 9% | -10%
CC(=O)Nc1cc(-c2ccccc2F)cn2c(-c3ccccc3)cnc12 | nt | -36* | 7% | nt | nt | nt
Cc1ccccc1NC(=O)c1ccccc1NC(=O)Cc1cccc2ccccc12 | 0% | 0 | 0% | 11% | -7%[46.1 µM] | -3%
Cc1ccccc1OCC(=O)NCC(=O)OCc1ccc2ccccc2c1 | -2% | nt | nt | -2% | nt | nt
COc1ccc(-c2c[n+]3c(n2-c2ccccc2)SCC3)cc1OC | -2% | 0 | 0% | -2% | 2% | 0%
Cc1ccc(NS(=O)(=O)c2cc3c(cc2F)NC(=O)CC3)cc1Cl | ? | nt | nt | -17% | nt | nt
COc1cccc2cc(C(=O)OCC(=O)N3CC(C)OC(C)C3)c(=O)oc12 (stereo not given) | -6% | 1 | 16µM* | -3% | -2%[46.1 µM] | -2%
COc1ccc(NS(=O)(=O)c2cc(OC)ccc2NC(=O)c2cc(C)oc2C)cc1 | ? | -1 | -1% | -26% | -1% | 1%
Cc1ccc(CSc2nnc(SCC(=O)N/N=C/C=C/c3ccccc3[N+](=O)[O-])s2)cc1 | ? | -3 | 0% | 12% | -8%[46.1 µM] | -3%
CC(C)c1ccc(NC2CCCN(C(=O)CCN3CCCC3=O)C2)cc1 (stereo not given) | -14% | -34* | 0% | 0% | 11% | -2%

Compound activity as filed in PubChem BioAssay.
